Experimental data: PubChem BioAssay (NCI)
About 83,000 compounds went through this panel and 20% of them were active in at least one assay; those are over-represented in the sample as a whole.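 Assay: single dose, 48 h. Readout: percent growth (0 = no net growth; negative = cell death). Active: <10.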 A number with no mark means an inactive call. Activity calls are given as the source filed them.

Legend:
Assay in all cases: NCI-60 one-dose screen, 48 h (100 = growth as untreated, 0 = no growth, -100 = all killed)
Conditions in all cases: 10 µM unless noted
NCI-H23 lung = system: NCI-H23 lung
NCI-H226 lung = system: NCI-H226 lung
NCI-H322M lung = system: NCI-H322M lung
HOP-62 NSCLC = system: HOP-62 NSCLC
NCI-H460 lung = system: NCI-H460 lung
HOP-92 NSCLC = system: HOP-92 NSCLC
NCI-H522 lung = system: NCI-H522 lung
A549/ATCC NSCLC = system: A549/ATCC NSCLC
786-0 renal = system: 786-0 renal
COLO 205 colon = system: COLO 205 colon
DU-145 prostate = system: DU-145 prostate
K-562 leukemia = system: K-562 leukemia
MALME-3M melanoma = system: MALME-3M melanoma
MDA-MB-231 breast = system: MDA-MB-231 breast
RXF 393 renal = system: RXF 393 renal
SF-268 CNS = system: SF-268 CNS
SF-295 CNS = system: SF-295 CNS
SF-539 CNS = system: SF-539 CNS
UACC-257 melanoma = system: UACC-257 melanoma
M14 melanoma = system: M14 melanoma

Structure (SMILES) | growth (NCI-H23 lung) [%] | growth (NCI-H226 lung) [%] | growth (NCI-H322M lung) [%] | growth (HOP-62 NSCLC) [%] | growth (NCI-H460 lung) | growth (HOP-92 NSCLC) | growth (NCI-H522 lung) [%] | growth (A549/ATCC NSCLC) [%] | growth (786-0 renal) [%] | growth (COLO 205 colon) | growth (DU-145 prostate) | growth (K-562 leukemia) | growth (MALME-3M melanoma) [%] | growth (MDA-MB-231 breast) [%] | growth (RXF 393 renal) [%] | growth (SF-268 CNS) [%] | growth (SF-295 CNS) | growth (SF-539 CNS) | growth (UACC-257 melanoma) [%] | growth (M14 melanoma) [%]
COc1ccc(C(=O)c2cc(C)c(OC)c(C)c2)c(OC)c1N(C(=O)C(Cl)Cl)C(=O)C(Cl)Cl | 21.9 | 15.9 | 41.5 | 17.7 | 2% (active) | 2.49% (active) | 11 | 13.6 | 14.1 | -34.6% (active) | 1.52% (active) | 8.2% (active) | 58.2 | 13.2 | 41.2 | 30.6 | 7.31% (active) | -16% (active) | 48.3 | –
CC(=O)[C@@H]1CC[C@]2(C(=O)n3ccnc3)CC[C@]3(C)[C@H](CC[C@@H]4[C@@]5(C)Cc6c([nH]c7ccccc67)C(C)(C)[C@@H]5CC[C@]43C)[C@@H]12 | 87.8 | 76.3 | 95.3 | 95.7 | 80.9% | 93.9% | 82.9 | 68.2 | 94.4 | 101% | 98.5% | 67.7% | 102 | 90.7 | 106 | 90.8 | 82.8% | 97% | 97.1 | –
[2H]C1([2H])NC([2H])([2H])C([2H])([2H])N(c2ccc(Nc3ncc4cc(C(=O)N(C)C)n(C5CCCC5)c4n3)nc2)C1([2H])[2H] | 69.9 | 71.2 | 78.7 | 60.3 | 62.7% | 76.1% | 82.7 | 51.5 | 61.1 | 38.3% | 99.7% | 64.6% | 58.4 | 64.9 | 82.4 | 77.4 | 72.7% | 86.5% | 61.1 | –
O=C(CSc1nc2sc3c(c2c(=O)n1Cc1ccccc1)CCCC3)N1CCN(c2ccccc2)CC1 | 90.9 | 94.6 | 89.4 | 88.3 | 103% | 103% | 81.1 | 73 | 103 | 112% | 103% | 99.4% | 109 | 101 | 105 | 93.9 | 101% | 103% | 85.7 | 97.2
C=C1C(=O)O[C@H]2[C@H]1CC/C(COC(=O)CCCc1c[nH]c3ccccc13)=C\CC[C@@]1(C)O[C@@H]21 | 65.9 | 76.7 | 104 | 89.8 | 85.9% | 44.6% | 39.9 | 72 | 14.2 | 64.8% | 49.6% | -9.04% (active) | 86.4 | 35.4 | 32.7 | 60.8 | 82% | 41.7% | 64.1 | 53.1
Cc1ccc(S(=O)(=O)Nc2ccc(Cl)cc2)cc1 | 91.6 | 96.6 | 94 | 98.4 | 105% | 86.9% | 104 | 94 | 100 | 111% | 118% | 97.6% | 100 | 86.6 | 103 | 107 | 91.2% | 104% | 105 | 103
Nc1c(C(=O)Nc2ccc(Cl)cc2)cc(-c2nc3ccccc3s2)c(=O)n1NS(=O)(=O)c1ccc(Cl)cc1 | 92.7 | 86.4 | 93.8 | 102 | 106% | 96.2% | 91.3 | 104 | 101 | 105% | 107% | 95.7% | 107 | 94.1 | 104 | 96.7 | 98.4% | 102% | 104 | –
O=C(Nc1nc(-c2ccc(Br)cc2)cs1)c1cc(-c2ccc(Br)cc2)nc2ccc(Cl)cc12 | 69.7 | 76.3 | 89.9 | 80.1 | 88.3% | 71.7% | 76.9 | 84.8 | 94.3 | 84.5% | 92.6% | 56.6% | 105 | 74.1 | 100 | 85 | 97.8% | 99.1% | 101 | –
